Assay outcomes from PubChem BioAssay.
PNC inhibitor: inhibitors of perinucleolar compartment assembly; PC3M PTB-GFP, PNC prevalence imaging, 16 h; hits give low values; activity change (PNC), negative = inhibition, % at 10 µM; 140,000 tested, 3.1% active; AID 2417;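 active = readout at or below -70, meaning at least 70% loss of cells showing the perinucleolar compartment, a nuclear body marking cancer cells; inconclusive = readout between -30 and a set limit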
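Read-out is percentage of cells bearing a perinucleolar compartment, from automated 20x imaging of fixed, Hoechst-stained PC3M PTB-GFP cells. Cells were seeded 4 h, then exposed 16 h to compound (23 nl of library stock) in duplicate plates.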
ALDH1A1 inh: inhibitors of human aldehyde dehydrogenase 1A1; Potency, µM (top dose mostly 75.3 µM), most hits filed as inhibitors; Purified ALDH1A1, NADH fluorescence, propionaldehyde substrate; P00352; 220,000 tested, 7.3% active; AID 1030
IMPase cell inh: IMPase inhibition in cells. P97697. CHO-M1 cells, IP1 accumulation, HTRF TR-FRET ratio. inhibition (IP1 accumulation), % at 46.1 µM. 120,000 tested, under 10 active; active = well fitted curve in the direction sought with a large enough effect in the signal ratio, not every such curve was filed as active; inconclusive = small, poorly fitted or top-dose-only effect, or a change in a side signal; inactive = no such curve, though single readings can be large or run the other way; the % refers to the signal ratio;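 note: cells stimulated with carbachol in lithium chloride buffer; higher means more IMPase inhibition seen as more IP1 and lower FRET ratio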
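Carbachol-driven Gq signalling in CHO-M1 cells (2000/well) generates IP1. Compounds that block IMPase raise IP1 and so reduce the FRET signal from Eu-anti-IP1 and d2-IP1 after a 10 min room-temperature lysis.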
IMPase Li inh: membrane-permeable IMPase blocker, potentiated with lithium; CHO-M1 cells, IP1 TR-FRET (IP-One), carbachol + lithium; Potency, µM (titrated, usually from 59.4 µM), usual class: inhibitors; 210,000 tested, 0.35% active; AID 1457; active = well fitted curve in the direction sought with a large enough effect; inconclusive = small, poorly fitted or top-dose-only effect, or another doubt; inactive = no such curve, though single readings can be large; an effect the other way counts as inactive or inconclusive;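 note: IP1 builds up when IMPase is blocked and the TR-FRET signal falls; nearly all actives have a fitted effect of over 50% in size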
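Lithium-sensitised IP1 accumulation assay; M1-expressing CHO cells treated 30 min at 37C with compound. Competitive antibody detection by time-resolved FRET followed a 10 min room-temperature lysis step.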
HPGD inh: blocks human HPGD enzyme activity | purified HPGD, NADH fluorescence kinetic, PGE2 substrate | Potency, µM, hits mostly inhibitors | 150,000 tested, 4.3% active | AID 894
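NADH formation kinetics: reaction with 30 uM PGE2 and 1 mM NAD+ (final), 20 nM enzyme, Tris-HCl pH 8 with Tween 20, after 15 min compound preincubation at room temperature. Fluorescence change, last versus first of five reads.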
12-hLO inh: 12-hLO (ALOX12) enzyme inhibition; P18054; AID 1452; Potency, µM (titrated, usually from 57.1 µM), usual class: inhibitors; 150,000 tested, 0.12% active; purified 12-hLO, xylenol orange hydroperoxide absorbance; active = well fitted curve in the direction sought with a large enough effect; inconclusive = small, poorly fitted or top-dose-only effect, or another doubt; inactive = no such curve, though single readings can be large; an effect the other way counts as inactive or inconclusive; note: nearly all actives have a fitted effect of over 55% in size
Target sequence (P18054 whole entry, looked up): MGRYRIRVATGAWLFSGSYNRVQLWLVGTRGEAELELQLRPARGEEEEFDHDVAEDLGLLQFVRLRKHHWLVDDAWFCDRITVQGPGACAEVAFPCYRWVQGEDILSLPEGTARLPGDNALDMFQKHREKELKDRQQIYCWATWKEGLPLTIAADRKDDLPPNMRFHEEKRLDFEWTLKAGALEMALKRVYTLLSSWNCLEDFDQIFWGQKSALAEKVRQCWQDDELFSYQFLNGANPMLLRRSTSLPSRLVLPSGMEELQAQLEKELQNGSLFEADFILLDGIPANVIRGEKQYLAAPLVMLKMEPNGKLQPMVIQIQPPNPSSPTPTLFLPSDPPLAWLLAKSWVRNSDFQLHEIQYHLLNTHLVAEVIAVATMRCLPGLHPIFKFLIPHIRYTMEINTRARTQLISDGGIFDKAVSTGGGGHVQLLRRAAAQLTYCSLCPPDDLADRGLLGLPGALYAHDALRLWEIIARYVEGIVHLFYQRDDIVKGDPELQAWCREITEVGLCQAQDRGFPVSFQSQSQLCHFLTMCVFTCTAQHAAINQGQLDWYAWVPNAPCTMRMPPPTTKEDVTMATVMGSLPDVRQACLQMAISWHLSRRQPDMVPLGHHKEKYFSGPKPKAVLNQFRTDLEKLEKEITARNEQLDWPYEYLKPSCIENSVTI
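Purified human 12hLO (150 nM), preincubated 15 min with compound, then 40 uM arachidonic acid for 30 min, room temperature, Hepes pH 7.0 with 0.01% Triton X-100. Hydroperoxide detected by ferrous iron/xylenol orange; 573/405 nm absorbance ratio gives reaction progress.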
A number is an active result; i = inactive; ? = inconclusive; nt = no result given; [ ] = dose if it differs, or a comment. The list is not random: actives were taken first. Their share in the collection is about 11%. Unless noted, calls come from the whole dose curve; as a rule, active = well fitted inhibition curve with a large enough effect (not every such curve was filed as active); inconclusive = small, poorly fitted or top-dose-only effect, or another doubt; inactive = no such curve, though single readings can be large or run the other way.

SMILES | PNC inhibitor | ALDH1A1 inh | IMPase cell inh | IMPase Li inh | HPGD inh | 12-hLO inh
COc1ccc(-n2c(O)c(/C=N/Nc3nc(C)cc(C)n3)c3ccccc3c2=O)cc1OC | nt | 0.79µM | nt | i | nt | nt
O=C(COc1ccc(-c2ccccc2)cc1)N1CCN(C(=O)c2cccs2)CC1 | nt | ? | nt | i | nt | nt
CNC(=O)c1ccc(-n2cccn2)nc1 | nt | i | nt | i | nt | nt
COC(=O)/C(C#N)=C1/C=Cc2ccccc2N1 | nt | i | nt | i | nt | nt
CSc1nc(C)cc(Nc2ccc(O)c(CN3CCOCC3)c2)n1 | nt | i[13.5 µM] | nt | i | i | i[11.4 µM]
CCCOC(=S)NC(=O)c1sc2ccccc2c1Cl | ? | 5.6µM | i | ? | 20µM | i
Cc1ccc(S(=O)(=O)N2CCCC2C(=O)OCc2ccccc2)cc1 (centres undefined) | i | i | nt | i | i | i
CC(=O)c1ccc2c(c1)N(CCCN1CCC(CCO)CC1)c1ccccc1S2 | nt | i | i | i | i | i
O=C(Nc1ccccc1)c1nnsc1S(=O)c1ccc(Cl)cc1 (centres undefined) | i | 1.78µM | i | i | 7.94µM | ?
O=C(CN1CCCCCC1)Nc1ccccc1F | -84.6 | ? | i | i | i | i
Cn1c(=O)c2c(nc(CN3CCC(C(N)=O)CC3)n2Cc2ccccc2Cl)n(C)c1=O | ? | 13µM | i | i | i | i
O=C(CCN1CCOCC1)Nc1ccc(F)cc1F | nt | i[13.5 µM] | nt | i | i | i[11.4 µM]
CCN(CC)c1ccc(C(=O)N/N=C(\C)c2ccc(O)cc2)cc1 | i | 25µM | nt | i | i | i
Cc1ccc(C(=O)NC(=S)NNC(=O)COc2ccccc2C)cc1 | nt | 11.2µM | nt | i | nt | nt
Cc1ccc(/C=C/C(=O)NC2CCCCCCC2)o1 | i | 3.5µM | nt | i | 3.5µM | i
CCOC(=O)N1CCN(C(=O)c2cnn3c(C)c(Cc4ccc(C)cc4)c(C)nc23)CC1 | i | 25.1µM | i | nt | nt | i
O=c1oc2ccc3ccccc3c2cc1-c1nnc(Nc2cccc(F)c2)s1 | nt | nt | i | nt | nt | nt
CN[C@H]1[C@@H](O[C@@H]2[C@H](O[C@@H]3[C@@H](O)[C@@H](O)[C@@H](N=C(N)N)[C@@H](O)[C@@H]3N=C(N)N)O[C@H](C)[C@@]2(O)C=O)O[C@@H](CO)[C@@H](O)[C@H]1O | nt | i | i | i | i | i
O=C(CSc1nnc(CNc2ccccc2)o1)c1ccc2c(c1)OCCO2 | i | 14µM | i | i | i | i
CC(/C=N/NC(=O)CSc1ccccn1)=C\c1ccc(C(C)C)cc1 | i | 25µM | nt | i | i | i
COCc1cc(C)nc2sc(C(=O)Nc3ccccc3O)c(N)c12 | nt | nt | i | nt | nt | nt
COc1ccc(CN(C2CCCC2)S(=O)(=O)c2ccc(-n3cnnn3)cc2)cc1OC | i | 1.8µM | i | i | i | i
CCCN[C@@H](C)C(=O)Nc1c(C)csc1C(=O)OC | nt | i | i | i | i | i
CCCCC/C=C\C[C@@H](O)/C=C/C=C/C=C\[C@@H](O)CCCC(=O)O | nt | i | nt | i | i | i[0.00818 µM]
COc1ccc([N+](=O)[O-])cc1N(CC(=O)O)S(C)(=O)=O | nt | 32µM | nt | i | nt | nt
N#Cc1cccc(-c2nc(NCc3ccccc3)c3ccccc3n2)c1 | nt | ? | nt | i | nt | nt
Cc1ccc(C)c(Cn2nnc3c(=O)[nH]c(C4CCN(C(=O)c5cccs5)CC4)nc32)c1 | i | i | i | i | 0.562µM | i
Cc1ccc(C)c(N2CCN(C3(c4ccccc4)C(=O)c4ccccc4C3=O)CC2)c1 | nt | nt | i | nt | nt | nt
COc1ccc(C(=O)Nc2nc3ccc(S(C)(=O)=O)cc3s2)cc1 | i | ? | ? | ? | ? | i
O=C1c2cccc3cccc(c23)C(=O)N1c1ccncc1 | -100 | ? | i | i | ? | i
